Data as given in PubChem BioAssay AID504810 (National Center for Advancing Translational Sciences (NCATS), 2011).
Among all 330,000 compounds or so, about 670 (0.2%) were called active. Only a selection was taken, and actives are over-represented in it overall. Values without a mark were called inactive.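 How the source made its calls: active means activity change below a set negative limit, meaning inhibition stronger than a set level (cut at about -70% in these data); inconclusive means activity change between two set negative limits; inactive means the rest.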

What follows are molecules tested against Thyrotropin receptor (Homo sapiens) (UniProt P16473) (assay: Antagonists of the Thyroid Stimulating Hormone Receptor: HTS campaign). Settings: TSHR-expressing cells, TSH-stimulated cAMP HTRF, 2 h; at 11.5 µM; stronger effect = lower value.
Sequence of Thyrotropin receptor (Homo sapiens) (P16473 whole entry, looked up): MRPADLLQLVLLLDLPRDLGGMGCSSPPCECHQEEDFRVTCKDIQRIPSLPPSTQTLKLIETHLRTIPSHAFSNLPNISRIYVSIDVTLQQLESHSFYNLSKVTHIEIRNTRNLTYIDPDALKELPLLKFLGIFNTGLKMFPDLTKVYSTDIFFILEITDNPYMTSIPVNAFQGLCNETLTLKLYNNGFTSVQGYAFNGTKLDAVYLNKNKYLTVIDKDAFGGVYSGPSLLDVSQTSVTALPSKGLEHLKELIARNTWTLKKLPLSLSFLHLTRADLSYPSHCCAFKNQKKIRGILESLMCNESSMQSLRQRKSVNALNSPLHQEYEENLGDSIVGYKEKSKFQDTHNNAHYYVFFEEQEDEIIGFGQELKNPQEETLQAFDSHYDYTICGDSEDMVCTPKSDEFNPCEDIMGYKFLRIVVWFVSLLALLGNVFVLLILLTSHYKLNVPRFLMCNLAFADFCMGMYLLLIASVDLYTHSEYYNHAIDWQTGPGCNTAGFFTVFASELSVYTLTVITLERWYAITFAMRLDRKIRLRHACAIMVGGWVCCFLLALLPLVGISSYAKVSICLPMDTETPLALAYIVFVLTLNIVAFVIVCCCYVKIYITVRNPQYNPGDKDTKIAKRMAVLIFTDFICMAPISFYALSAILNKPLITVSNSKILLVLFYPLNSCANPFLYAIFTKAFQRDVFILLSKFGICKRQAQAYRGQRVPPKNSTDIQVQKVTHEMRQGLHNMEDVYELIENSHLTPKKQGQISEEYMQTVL
In short: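 Freshly harvested TSHR cells receive pin-tooled compound, then EC80 TSH at 4nM final. After 2 hours at 37 deg C, antibody in lysis buffer and cAMP-d2 are added; 30 minutes at ambient temperature precede the HTRF read.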
On the % scale 0 is the no-effect control and ±100 the full control effect.

SMILES	activity change, negative = inhibition
O=C(CSc1nc(-c2ccccc2)cs1)Nc1cccc([N+](=O)[O-])c1	-78.8% (active)
N#Cc1c(Cl)nc(-c2cccnc2)nc1-c1ccccc1	3.65%
CCN(CC(=O)Nc1ccc(NC(C)=O)cc1)C(=O)C1CC(=O)N(Cc2ccc(C)cc2)C1 (stereo not given)	0.752%
CN(C(=O)C1CCN(c2ncnc3c2nc2n3CCCCC2)CC1)C1CCCCC1	1.35%
CC(CCc1ccccc1)NCC(O)c1cccc([N+](=O)[O-])c1 (stereo not given)	9.45%
CCCN(c1ccc(C(C)C)cc1)S(=O)(=O)c1c(C)[nH]c(=O)[nH]c1=O	-12.7%
COc1cccc(CCNC(=O)COc2cccc3c2OC(C)(C)C3)c1	-10.3%
CNC(=S)N1CCC(NC(=O)C(Cc2ccc(F)cc2)NC(C)=O)CC1 (stereo not given)	-6.46%
CC(NC(=O)COC(=O)c1cc(=O)[nH]c2ccccc12)c1ccccc1 (stereo not given)	-4.46%
Nc1ncnc2c1c(I)cn2[C@@H]1C[C@H](N)[C@@H](O)[C@H]1O	-18%
Cc1cccc(NC(=O)c2ccc(S(=O)(=O)N(C)c3ccccc3)cc2)n1	-19.5%
O=[N+]([O-])c1c(NCCO)cc(Sc2nc3ccccc3s2)c2nonc12	-94.3% (active)
Cc1ccc(S(=O)(=O)N(C)c2ccc(OCC(=O)NC3=NCCS3)cc2)cc1	26.8%
CCNC(=O)N1CCN(S(=O)(=O)c2ccc3c(c2)OCCCO3)CC1	13%
Cc1c(C)n2c(SCC(=O)NC3CCCC3)nnc2[nH]c1=O	-8.74%
CC(NC(=O)COC(=O)CCC(=O)c1ccc(Cl)cc1)c1ccccc1 (stereo not given)	-10.7%
Cc1ccc(C)c(N(CC(=O)NCc2ccco2)C(=O)CCC(=O)Nc2ccccn2)c1	0.465%
CSc1ccc(CNC(=O)c2ccc(NC(=O)C3=CSCCO3)cc2)cc1	17.8%
COc1cccc(NC(=O)CC(c2ccc(OC(C)C)cc2)c2ccccc2OC)c1 (stereo not given)	-14.4%
CC(NC(=O)CNC(=O)Cc1cccc2ccccc12)c1ccc(S(N)(=O)=O)cc1 (stereo not given)	-28.1%
N#Cc1nc(Cc2cccc3ccccc23)oc1NCc1ccc2c(c1)OCO2	-94.7% (active)
CC1(C)CC(CCC(=O)Nc2ccccc2Cl)C(=O)O1 (stereo not given)	13.5%
COc1ccc(CCNC(=O)C2CC3Cn4c(nc5cc(C)c(C)cc54)C3N2C)cc1 (stereo not given)	-1.1%
CN(C)c1ccc(S(=O)(=O)NCC(=O)NCC2CCCCC2)cc1[N+](=O)[O-]	6.75%
CN(CC(=O)Nc1cccc(F)c1)C(=O)C1CC(=O)N(CCc2ccccc2)C1 (stereo not given)	8.3%

SMILES	activity change, negative = inhibition
CCc1ccccc1NC(=O)CN(C)C(=O)COc1ccc(C)nc1[N+](=O)[O-]	4.86%
CCOC(=O)C1(Cc2ccccc2C)CCCN(C(=O)CN2C(=O)CSC2=O)C1 (stereo not given)	28.6%
Cc1nc2ccccc2c(=O)n1NC(=O)c1ccc(Cl)c([N+](=O)[O-])c1	-24.1%
O=C(CN1C(=O)CSC1=O)N1CCCC(Nc2ccc(F)cc2)C1 (stereo not given)	-1.23%
CCCCC(C(=O)NC(C)(C)C)N(Cc1ccccc1)C(=O)c1snc(C(N)=O)c1N (stereo not given)	-2.07%
CCOC(=O)c1ccccc1NS(=O)(=O)c1c(C)nc2sccn2c1=O	3.11%
COc1ccc(S(=O)(=O)NC2(C(F)(F)F)N=C3SCCN3C2=O)cc1 (stereo not given)	17.4%
COc1cccc(CNC(=O)c2nnn(CC(=O)Nc3cc(Cl)ccc3C)c2N)c1	-74.4% (active)
Cc1cnc(NC(=O)c2ccccn2)s1	6.51%
OCC(O)CN(c1ccccc1)c1ccccc1 (stereo not given)	3.75%
O=C(COc1ccc(Cl)cc1)Nc1ccc2c(c1)OCO2	-1.65%
COc1ccc(N2C(=O)NC(NS(=O)(=O)c3ccc(Cl)cc3)(C(F)(F)F)C2=O)cc1 (stereo not given)	-105% (active)
Cc1cccc(C(=O)NNC(=O)CSc2nnc(C(C)C)n2C)c1	2.38%
COc1ccc(CNC(=O)c2nnn(CC(=O)Nc3cc(C)cc(C)c3)c2N)cc1	5.35%
Cc1cc(C)n2nc(C(=O)N(C)C(c3ccccc3)c3ccccc3)nc2n1	0.111%
CCn1nc(C(=O)NNC(=O)C2CSC3(C)CCC(=O)N23)c2ccccc2c1=O (stereo not given)	6.6%
NC(=O)C1(N2CCCCC2)CCN(C(=S)Nc2ccc(Cl)cc2)CC1	25.4%
CC12CCC(C(=O)N(NC(=O)c3ccccc3O)C1=O)C2(C)C (stereo not given)	68.7%
COc1cccc(CNS(=O)(=O)c2ccc3c(c2)CC(C)N3C(C)=O)c1 (stereo not given)	-6.62%
Cc1cc(C)c2oc(C(=O)Nc3ccc(S(=O)(=O)Nc4nccc(C)n4)cc3)cc(=O)c2c1	-137% (active)
COc1cc(NC(=O)c2ccccc2NS(=O)(=O)c2ccc(Cl)s2)cc(OC)c1	-75.8% (active)
O=C(CN(C(=O)CCC(=O)Nc1nccs1)c1ccc(F)cc1)NCc1ccc2c(c1)OCO2	21.9%
Cc1cc(C#N)c(SCC(N)=O)nc1-c1ccc(F)cc1	-75.8% (active)
CC1CCCCC1NC(=O)CO/N=C/c1ccc(OC(F)F)cc1 (stereo not given)	-11.3%
CC(=O)N=c1ncn(CC(COC(C)=O)OC(C)=O)c2nc[nH]c12 (stereo not given)	-10.8%
